# Measurements reported in PubChem BioAssay AID504882 (Broad Institute, 2011).
# Screen size: about 1,200 compounds; about 290 (24%) were called active. Inconclusive results (about 9%) are left out. How the calls were made is not given here. The list is a sample of the results. Entries with a potency or affinity are not part of this list.
# Experiment: cytotoxicity in EBV lymphoblastoid cells, dose response, cytotoxicity control, cell-based, plate reader, cherry-picks, set 2 (AID 504882)
# Settings: EBV lymphoblastoid cells (LCL) viability; series mostly up to 19.5 µM
row,SMILES,outcome
1,O=C(O)c1ccc(C=NN=C2c3ccccc3-c3ccccc32)cc1,inactive
2,CC(=O)c1ccc(N2CCN(c3ccnc4cc(Cl)ccc34)CC2)cc1,inactive
3,Cc1cc(C)c2sc(NC(=O)C3CC3)nc2c1,inactive
4,N#CC1=C(N)OC2=C(C(=O)CCC2)C12C(=O)N1CCCc3cccc2c31 (stereo not given),inactive
5,COc1ccc(-c2csc3ncnc(Sc4nnnn4C)c23)cc1,inactive
6,Clc1ccc(-n2ncc3c(N4CCCC4)ncnc32)cc1,inactive
7,Cc1ccsc1-c1nc(CSCC(=O)N2CCN(c3ccccc3)CC2)c(C)o1,inactive
8,COc1cc(NC(=S)N2CCN(CCO)CC2)cc(OC)c1,inactive
9,COc1ccc2cc(C(N)=O)/c(=N\NC(=O)c3ccccc3)oc2c1,inactive
10,CCCN1C(=O)C2(SC(NC(C)=O)=NN2C(C)=O)c2cc(C)cc(C)c21 (stereo not given),inactive
11,c1ccc(-c2nnc(-c3ccccn3)s2)nc1,inactive
12,Cc1cc(C)c(OCCn2ccnc2)c(C)c1,inactive
13,COc1ccc(C=Cc2ccc3ccccc3n2)c(OC)c1,inactive
14,C[C@@]12C(=O)N(Cc3ccccc3)CC(=O)N1[C@H](/C=C/c1ccccc1)[C@@H]1C(=O)N(c3ccccc3)C(=O)[C@@H]12,inactive
15,CCOC(=O)N1CCC(n2c(=S)[nH]c3ccccc3c2=O)CC1,inactive
16,O=C1CC(c2ccccc2)Oc2ccccc21 (stereo not given),inactive
17,C[C@@H](C(=O)Nc1ccc2c(c1)OCCO2)n1c(=O)[nH]c2ccccc2c1=O,inactive
18,CCCCOc1ccc2c(c1)/C(=C(\C(Cl)=C(Cl)Cl)[N+](=O)[O-])N2,inactive
19,Cc1ccc(-n2cc(C(=O)c3ccccc3O)cn2)cc1,inactive
20,COc1ccc(OC)c(S(=O)(=O)NC(C)CCc2ccccc2)c1 (stereo not given),inactive
21,CC(C(=O)N=Nc1c(O)[nH]c2ccccc12)n1cnc2ccccc2c1=O (stereo not given),inactive
22,COc1ccc(Cl)cc1NC(=O)CN(C)S(=O)(=O)c1cccs1,inactive
23,Cc1cc(C)cc(C(=O)NCCC(=O)NCc2cc(=O)n(C)c(=O)n2C)c1,inactive
24,COc1ccc(S(=O)(=O)N2CCN(CC(=O)Nc3ccc(C)c(F)c3)CC2)cc1,inactive

row,SMILES,outcome
1,CCOC(=O)C1CCN(S(=O)(=O)Cc2ccccc2)C1=O (stereo not given),inactive
2,Cc1cc(C)c(S(=O)(=O)Nc2nnc(CC(C)C)s2)c(C)c1,inactive
3,CC(=O)c1cc(C(=O)Nc2ccc(C(=O)O)cc2)oc1C,inactive
4,CCSc1nnc(NC(=O)CCn2c(=O)oc3ccccc32)s1,inactive
5,COC(=O)CCCC[C@@H]1SC[C@@H](NC(=O)OC)[C@@H]1NC(=O)OC,inactive
6,COC(=O)c1ccccc1NC(=O)CSc1nnnn1C,inactive
7,COc1ccc(N2C3=[N+](CC2(C)O)c2ccccc2CC3)cc1 (stereo not given),inactive
8,O=S(=O)(NC1c2cccc3cccc(c23)C1Sc1ncccn1)c1ccccc1 (stereo not given),inactive
9,COc1ccc(CNC(=O)COC(=O)[C@@H]2CCCN2C(=O)c2cccs2)cc1,inactive
10,S=C(NCC1CCCCC1)Nc1ccc(Oc2ccccc2)cc1,inactive
11,O=C(c1noc2c1CCCC2)N1CCCCC1,inactive
12,CCOc1ccc(NC(=O)c2cnsn2)cc1,inactive
13,CCOC(=O)c1cn2nc(N3CCCCC3)ccc2n1,inactive
14,COC(=O)c1ccc2nc(-c3ccc4c(c3)OCO4)cn2c1,inactive
15,CCOc1cc(/C=C2/C(=N)N3N=C(CC)SC3=NC2=O)ccc1OC(=O)c1ccco1,inactive
16,COC(=O)c1ccc(CSc2nc3c(c(=O)n2-c2ccc(C)cc2)SCC3)o1,inactive
17,COC(=O)CSc1ncnc2c1sc1nc3c(cc12)COC(C)(C)C3,inactive
18,CCOC(=O)CNC(=O)CSc1nnc(NC(=O)c2ccc(C)cc2)s1,inactive
19,CC(C)(C)C(=O)Nc1nnc(SCC(=O)Nc2ccc3c(c2)OCO3)s1,inactive
20,O=C(NCCc1ccccc1)c1ccccc1Cl,inactive
21,CCc1nnc(NC(=O)c2ccc(S(=O)(=O)N3CCOCC3)cc2)s1,inactive
22,CC(C)N1CCN(c2ccc(OC[C@H]3CO[C@](Cn4cncn4)(c4ccc(Cl)cc4Cl)O3)cc2)CC1,inactive
23,Cc1ccccc1CC(=O)NCc1cccnc1,inactive
24,COc1cccc(/C=N\NC(=O)c2ccc(C)nc2)c1,inactive

row,SMILES,outcome
1,Cc1ccnc(N/C=C(/NC(=O)c2ccccc2)C(=O)N/N=C\c2ccc(F)cc2)n1,inactive
2,CCOc1cc(Br)cc(/C=N/NC(=O)c2cccnc2)c1O,inactive
3,CC(NC(=O)CNC(=O)OCc1ccccc1)C(=O)N1CC(O)CC1C(=O)OCc1ccccc1 (stereo not given),inactive
4,O=C(CN1C(=O)C2C3C=CC(C3)C2C1=O)NCCC1=CCCCC1 (stereo not given),inactive
5,COCCn1c(C)cc(C(=O)CSc2nnc3ccccn23)c1C,inactive
6,Cc1cc(C(=O)COC(=O)c2cccc(NS(C)(=O)=O)c2)c(C)n1CC1CCCO1 (stereo not given),inactive
7,CSCCC(NC(=O)c1ccco1)C(=O)OCC(=O)Nc1ncc(Cl)c(C)c1Cl (stereo not given),inactive
8,CNC(=O)C1=NCCCc2cc(OC)c(OC)cc21,inactive
9,NC(=O)c1ncn([C@@H]2O[C@H](CO)[C@@H](O)[C@H]2O)n1,inactive
10,Nc1ccc(CCNc2ncnc3c2ncn3[C@@H]2O[C@H](CO)[C@@H](O)[C@H]2O)cc1,inactive
11,Nc1ccn(C2CCCO2)c(=O)n1 (stereo not given),inactive
12,CC1(C)CC(=O)C(CC2=C(O)CC(C)(C)CC2=O)=C(O)C1,inactive
13,CCc1cc(Cl)c(OC)c(C(=O)NC[C@@H]2CCCN2CC)c1O,inactive
14,COc1ccc(NC(=O)CCS(=O)(=O)c2ccc3c(c2)CCN3C(C)=O)cc1,inactive
15,C=CCn1c(SCc2ccc3nonc3c2)nnc1-c1cccs1,inactive
16,COc1c(S(=O)(=O)N2CCN(c3ccc(F)cc3)CC2)ccc(Cl)c1Cl,inactive
17,O=C(CCCN1C(=O)/C(=C/c2ccccc2Cl)SC1=S)NNC(=O)c1ccccc1Cl,inactive
18,CN1C(=O)C(CC(=O)NC2CCCCC2)SC1=Nc1ccccc1 (stereo not given),inactive
19,CCOc1ccc(-c2nc(CSCC(=O)NCc3ccco3)c(C)o2)cc1,inactive
20,COc1ccc(/C=C\C(=O)NCc2ccc3c(c2)cc(C)n3C)cc1OC,inactive
21,COc1ccc(-c2csc3ncnc(NCCO)c23)cc1,inactive
22,CCOC(=O)Cc1csc(N/N=C\c2ccc(N(C)C)cc2)n1,inactive
